Inconclusive results are not listed. A call without a number means that no potency is given here. Active and inactive are the calls of the source. Unless noted, calls come from the whole dose curve; as a rule, active = well fitted curve in the direction sought with a large enough effect in the repeat runs; inconclusive = weak or mixed curves; inactive = no such curve, though single readings can be large; an effect the other way counts as inactive or inconclusive.
What was measured:
[1] = qHTS assay to identify small molecule agonists of the vitamin D receptor (VDR) signaling pathway - cell viability counter screen (AID 743224); note: nearly all actives have a fitted effect of over 50% in size; note: potency is the fitted concentration of half-maximal effect
Outline: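 Here cell health was gauged by luminescent ATP detection (CellTiter-Glo, 30 min RT) in VDR-bla cells that had been incubated with test compounds for 16 h at 37C and 5% CO2.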

[2] = qHTS assay to identify small molecule antagonists of the vitamin D receptor (VDR) signaling pathway - cell viability counter screen (AID 743225); note: nearly all actives have a fitted effect of over 50% in size; note: potency is the fitted concentration of half-maximal effect
Outline: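 In this counter screen, VDR-bla HEK 293T cells receive test compound plus 3 nM final calcitriol for 16 h at 37C. Room-temperature steps of 2 h with the beta-lactamase substrate, then 30 min with CellTiter-Glo, precede the luminescence read.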

[3] = qHTS assay to identify small molecule agonists of the NFkB signaling pathway - cell viability counter screen (AID 1159515; calls by dose curve; note: nearly all actives have a fitted effect of over 55% in size; note: potency is the fitted concentration of half-maximal effect)
Outline: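 5 hr compound treatment of NFkB-bla ME-180 cells (2,000/well, seeded overnight beforehand), followed by reporter substrate for 1.5 hr. CellTiter-Glo added afterward; luminescence after 30 min RT.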

[4] = qHTS assay to identify small molecule agonists of the endoplasmic reticulum stress response signaling pathway - cell viability counter screen (AID 1159517; calls by dose curve; note: nearly all actives have a fitted effect of over 50% in size; note: potency is the fitted concentration of half-maximal effect)
Outline: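 Counter-screen wells were identical to the reporter wells. Cells were plated at 1,500 per well and dosed for 5 hr, then read for luminescence 30 min after CellTiter-Glo addition.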

[5] = qHTS assay to identify small molecule agonists of the AP-1 signaling pathway - cell viability counter screen (AID 1159525; calls by dose curve; note: nearly all actives have a fitted effect of over 55% in size; note: potency is the fitted concentration of half-maximal effect)
Outline: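 AP-1-bla ME-180 cells in Opti-MEM with 0.5% dialyzed FBS, compound exposure 5 h at 37 C in 15-point titration. Viability read in the same wells as ATP content by CellTiter-Glo luminescence, normalised to tetra-n-octylammonium bromide and DMSO controls.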

[6] = qHTS assay to identify small molecule agonists of the RXR signaling pathway - cell viability counter screen (AID 1159529); note: nearly all actives have a fitted effect of over 50% in size; note: potency is the fitted concentration of half-maximal effect
Outline: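 Viability read-out for the RXR-alpha agonist qHTS: luminescent CellTiter-Glo signal after 30 min at RT. HEK 293T bla reporter cells, 2% charcoal-stripped FBS, 16 hr compound incubation; tetraoctyl ammonium bromide as cytotoxic control.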

[7] = biological target: Nuclear receptor ROR-gamma (Homo sapiens) (UniProt P51449); experiment: qHTS assay to identify small molecule antagonists of the retinoid-related orphan receptor gamma (ROR-gamma) signaling pathway (AID 1159521; note: nearly all actives have a fitted effect of over 50% in size; note: potency is the fitted concentration of half-maximal effect)
Outline: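 Screening format: cell-based luciferase reporter in CHO cells with doxycycline-inducible RORγ. Compound pre-exposure lasts 2 h, doxycycline is 1 uM final, induction runs 16 h at 37 C, and ONE-Glo luminescence is read.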

[8] = qHTS assay to identify small molecule antagonists of the retinoic acid receptor (RAR) signaling pathway (AID 1159552; note: nearly all actives have a fitted effect of over 50% in size; note: potency is the fitted concentration of half-maximal effect)
Outline: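 Using a RARE-driven luciferase construct in C3RL4 cells, retinol at 1 uM final provided the agonist stimulus while compounds were co-applied. After 6 hours at 37 C, luminescence was recorded to flag inhibitors of retinol signaling.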

[9] = qHTS assay to identify small molecule agonists of the AP-1 signaling pathway (AID 1159526; calls by dose curve)
[10] = biological target: Retinoic acid receptor RXR-alpha (Homo sapiens) (UniProt P19793); experiment: qHTS assay to identify small molecule agonists of the RXR signaling pathway (AID 1159527; calls by dose curve; note: nearly all actives have a fitted effect of over 35% in size)
Outline: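 Fluorescence ratio readout (460 vs 530 nm) from GeneBLAzer RXR-alpha HEK 293T cells after 16 hr compound treatment; cells seeded 5 hr beforehand in low-serum, charcoal-stripped medium.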

[11] = qHTS assay to identify small molecule antagonists of the retinoid acid receptor (RAR) signaling pathway - cell viability counter screen (AID 1159551); note: nearly all actives have a fitted effect of over 35% in size
Outline: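 Seed C3RL4 cells; next day add compound, then retinol to 1 uM final; incubate 6 h at 37 C; add CellTiter-Glo; read luminescence after 30 min at RT.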

[12] = qHTS assay to identify small molecule agonists of the retinoic acid receptor (RAR) signaling pathway (AID 1159553)
Outline: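 Activation of retinol signaling was monitored via a RARE luciferase reporter in C3RL4 cells. After 6 hr compound treatment at 37 C, detection reagent was added for 30 min at room temperature before luminescence reading.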

Sequence of Retinoic acid receptor RXR-alpha (Homo sapiens) (P19793 whole entry, looked up): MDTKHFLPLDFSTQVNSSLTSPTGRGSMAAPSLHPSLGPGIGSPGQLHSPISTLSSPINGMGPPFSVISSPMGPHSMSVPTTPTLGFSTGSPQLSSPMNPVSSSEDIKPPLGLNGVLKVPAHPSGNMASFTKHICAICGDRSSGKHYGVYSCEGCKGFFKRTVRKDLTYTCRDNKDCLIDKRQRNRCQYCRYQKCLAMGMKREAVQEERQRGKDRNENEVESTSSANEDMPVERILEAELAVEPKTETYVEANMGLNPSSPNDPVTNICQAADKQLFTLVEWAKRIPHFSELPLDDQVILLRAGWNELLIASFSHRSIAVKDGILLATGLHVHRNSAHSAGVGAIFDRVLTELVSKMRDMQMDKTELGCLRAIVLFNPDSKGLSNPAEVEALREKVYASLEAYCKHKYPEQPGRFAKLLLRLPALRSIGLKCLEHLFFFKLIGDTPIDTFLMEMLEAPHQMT

Compound	Potency [1]	Potency [2]	Potency [3]	Potency [4]	Potency [5]	Potency [6]	Potency [7]	Potency [8]	Potency [9]	Potency [10]	Potency [11]	Potency [12]
CN1CCN(CCC(=O)N2c3ccccc3Sc3ccc(C(F)(F)F)cc32)CC1	21.1 µM (active)	12 µM (active)	inactive	inactive	inactive	23.9 µM (active)	–	–	–	–	–	–
CC(C)(C)NC(=O)[C@@H]1C[C@@H]2CCCC[C@@H]2CN1C[C@@H](O)[C@H](Cc1ccccc1)NC(=O)[C@H](CC(N)=O)NC(=O)c1ccc2ccccc2n1	44.2 µM (active)	–	55.7 µM (active)	49.6 µM (active)	–	24.9 µM (active)	55.2 µM (active)	55.2 µM (active)	–	–	–	–
O=C(O)c1c(Cl)cccc1Cl	inactive	inactive	inactive	inactive	inactive	inactive	inactive	inactive	inactive	inactive	inactive	inactive
CCCCCCCCOc1ccccc1C(=O)Nc1ccc(C(=O)OCC[N+](C)(CC)CC)cc1	inactive	–	12 µM (active)	inactive	26.8 µM (active)	10.7 µM (active)	inactive	–	–	–	–	inactive
COc1c(C)c2c(c(O)c1C/C=C(\C)CCC(=O)O)C(=O)OC2	inactive	–	inactive	16.9 µM (active)	inactive	–	0.133 µM (active)	inactive	inactive	–	inactive	inactive
CC(C)(C)C1CCC(CC2=C(O)c3ccccc3C(=O)C2=O)CC1 (stereo not given)	–	–	inactive	inactive	inactive	inactive	–	–	–	–	–	inactive
